Assay outcomes from PubChem BioAssay.
This is a sample that favours compounds with a hit; in the whole collection about 0.84% have one here.
TR-FRET SRC-2 ct – TR-FRET signal artefacts, primary screen, artefact control for PPARgamma SRC-2 agonist project, biochemical; TR-FRET artefact counter-screen; stronger effect = higher value; TR-FRET ratio at 8 µM; hit rate 0.4% among 200,000
PPARg SRC3 recr – PPARgamma agonists recruiting SRC-3 coactivator, primary screen, biochemical; Peroxisome proliferator-activated receptor gamma (Homo sapiens), P37231; biochemical PPARgamma/SRC-3 coactivator recruitment assay; activation, % at 8 µM; hit rate 0.26% among 200,000; in the data active = activation above about 23%;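 also: 0% = DMSO and 100% = reference agonist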
Target sequence (P37231 whole entry, looked up): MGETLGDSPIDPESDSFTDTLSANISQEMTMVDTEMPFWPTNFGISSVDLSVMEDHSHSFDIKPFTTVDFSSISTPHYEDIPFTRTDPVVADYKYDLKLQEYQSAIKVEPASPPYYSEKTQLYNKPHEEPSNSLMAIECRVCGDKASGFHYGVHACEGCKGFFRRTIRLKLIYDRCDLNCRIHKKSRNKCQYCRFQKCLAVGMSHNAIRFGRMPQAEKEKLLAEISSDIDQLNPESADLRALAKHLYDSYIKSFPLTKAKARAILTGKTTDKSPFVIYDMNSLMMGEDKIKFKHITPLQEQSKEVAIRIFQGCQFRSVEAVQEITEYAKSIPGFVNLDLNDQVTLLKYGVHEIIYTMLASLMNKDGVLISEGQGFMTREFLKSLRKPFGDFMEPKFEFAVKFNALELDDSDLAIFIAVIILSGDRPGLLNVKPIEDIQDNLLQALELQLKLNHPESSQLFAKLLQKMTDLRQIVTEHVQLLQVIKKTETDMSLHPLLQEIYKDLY
PPARg SRC-2 ag – agonists of PPARg-SRC-2 recruitment, primary screen, biochemical, HTS. Peroxisome proliferator-activated receptor gamma (Homo sapiens), P37231. PPARgamma LBD-SRC-2 recruitment. activation, % at 8 µM. hit rate 0.34% among 200,000. AID 1032, 2008; in the data active = activation above about 22%;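 also: 0% = vehicle and 100% = reference agonist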
SRC3 TRFRET art – TR-FRET detection interference compounds, artefact control for PPARgamma SRC-3 recruitment agonists, biochemical, TR-FRET ratio; TR-FRET artefact counter-screen, PPARgamma/SRC-3 format; stronger effect = higher value; TR-FRET ratio at 8 µM; AID 1048, 2008; hit rate 0.39% among 99,000
PPARg SRC1 recr – PPARgamma agonists recruiting SRC-1 coactivator, primary screen, biochemical | AID 631, 2007 | activation, % at 8 µM | PPARgamma-SRC-1 coactivator recruitment biochemical assay | Peroxisome proliferator-activated receptor gamma (Homo sapiens), P37231 | hit rate 0.41% among 200,000; in the data active = activation above about 19%;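 also: 0% = DMSO and 100% = reference agonist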
SRC1 TRFRET art – TR-FRET detection interference compounds, primary screen, artefact control for PPARgamma SRC-1 recruitment agonists, biochemical, TR-FRET emission ratio | TR-FRET detection artefact counter-screen; stronger effect = higher value | TR-FRET ratio at 8 µM | hit rate 0.34% among 99,000 | AID 1051, 2008; in the data active = TR-FRET ratio above about 2300
Active calls of the source: *; · = no result shown. Rule as the data show it, unless noted: active = TR-FRET ratio above about 2000; inactive = the rest.

SMILES	TR-FRET SRC-2 ct	PPARg SRC3 recr	PPARg SRC-2 ag	SRC3 TRFRET art	PPARg SRC1 recr	SRC1 TRFRET art
CC(=O)c1sc(NC(=O)c2ccc(C)c(C)c2)nc1C	1603	-0.8	-3.6	1583	-4.2	1400
CN(CC1CCCO1)S(=O)(=O)c1ccc(C(=O)Nc2nc3cc4c(cc3s2)OCO4)cc1 (stereo not drawn)	1631	3.8	23.2*	·	8.9	·
COC(=O)CCC(=O)NC(=S)Nc1ccccc1F	1494	-5.0	0.9	1602	-4.4	1766
O=c1c2cnn(-c3ccccc3)c2nc(-c2ccco2)n1-c1ccccc1	1611	6.5	10.5	·	-1.1	·
O=C(CSc1nnc(C2CC2)n1Cc1ccco1)NCC(F)(F)F	1660	-0.4	4.0	1469	2.3	2315*
CCOc1ccccc1NC(=O)CSc1ncnc2c1oc1ccccc12	1627	-0.1	6.5	·	10.9	·
Cc1cc(C)c(C#N)c(SCc2cc3c(cc2Cl)OCO3)n1	2388*	-5.1	56.1*	·	3.3	·
CCOC(=O)c1c(-c2ccccc2)csc1NC(=O)c1cc(S(=O)(=O)N2CCOCC2)ccc1C	1857	3.9	6.4	2203*	5.1	1833
C/C(=N\Nc1nc2ccccc2[nH]1)c1ccc(C)o1	1556	7.6	11.9	2059*	9.7	2081
COc1ccc(C(=O)Nc2cc(-c3nn4c(C)nnc4s3)ccc2C)cc1	1579	5.8	4.9	·	3.6	·
C#CCn1c(=NC(=O)c2ccc(Cl)s2)sc2cccc(OC)c21	1639	29.7*	5.7	·	9.5	·
COc1ccccc1C(=O)Nc1ccccn1	1834	1.1	23.9*	·	1.6	·
CCOC(=O)/C(C#N)=C\N(C)C	1498	6.5	7.9	·	-4.1	·
O=S(=O)(NCCc1ccccc1)c1ccc(Cl)nc1	1600	-2.3	-1.5	1638	3.5	1701
Cc1cc(OCC(=O)Nc2ccc3oc(-c4ccncc4)nc3c2)ccc1Cl	1643	1.2	8.8	·	41.5*	·
CSc1cc(-c2ccc(Cl)cc2)[nH]c(=O)c1C#N	1403	-2.0	-4.6	1471	2.9	1498
Cc1ccc(OCC(=O)NNC(=O)C(=O)NC(C)(C)C)cc1	1515	7.3	7.2	1508	20.9*	2454*
O=C(O)CCCC(=O)Nc1cc([N+](=O)[O-])ccc1O	1558	5.2	2.1	1851	21.7*	1819
C/C(N)=C(/C#N)C(=O)COC(=O)Cc1coc2cc(C)ccc12	1448	-2.2	2.5	1343	-1.8	1731
Cn1c(C(=O)NCc2ccco2)cc2c(=O)[nH]c3ccccc3c21	1736	0.0	6.2	1309	22.8*	2510*
S=C(Nc1ccc2nsnc2c1)NC1CCCCC1	1719	9.1	6.2	1898	10.6	2457*
C=CCOc1c(Br)cc(CNn2nnnc2N)cc1OC	1413	-3.0	0.0	·	-3.5	·
CCc1ccc(C2CC(=O)N(c3ccc(F)cc3)C3=C2C(=O)OC3)cc1 (stereo not drawn)	1501	-0.6	-4.3	1619	-2.4	1426
O=c1c2ccccc2nc(-c2ccccc2)n1CCCN1CCOCC1	1680	5.4	1.9	·	18.8*	·
CON(C)S(=O)(=O)c1ccc2c(c1)N(Cc1ccc(C)cc1)C(=O)C1CCCN21 (stereo not drawn)	1753	5.9	4.6	2052*	1.2	2187
SMILES	TR-FRET SRC-2 ct	PPARg SRC3 recr	PPARg SRC-2 ag	SRC3 TRFRET art	PPARg SRC1 recr	SRC1 TRFRET art
Cc1nc(SCc2nc3ccccc3[nH]2)c2oc3ccccc3c2n1	1383	-9.8	3.5	·	3.2	·
O=C(NCc1n[nH]c(=S)n1-c1ccc(Br)cc1)c1ccc(S(=O)(=O)N2CCCC2)cc1	1416	0.3	3.1	1545	5.1	1793
CC(C)C1CC(C(F)(F)F)n2nc(C(=O)O)cc2N1 (stereo not drawn)	2157*	2.0	17.0	1729	5.4	1719
COc1ccc(-n2nc(C(=O)NCC(=O)Nc3ccccn3)c3ccccc3c2=O)cc1Cl	1766	0.9	3.7	·	23.4*	·
COc1cccc(-c2cc3nc(-c4ccccc4)cc(N4CCC5(CC4)OCCO5)n3n2)c1	2317*	8.3	6.8	·	9.2	·
O=C(OC1CCCCC1)c1ccc2c(c1)C1C=CCC1C(C(=O)O)N2 (stereo not drawn)	2020*	5.4	19.2	1554	3.8	1642
Nc1c(C(=O)NCc2ccc(Cl)cc2)sc2nc3c(c(C(F)(F)F)c12)CCC3	1426	8.1	-0.8	·	0.0	·
Cc1cccc(C(C)C)c1NC(=O)c1ccc(COc2ccc3c(C)cc(=O)oc3c2)cc1	2255*	10.5	19.4	2221*	14.4	2539*
Cc1ccc2c(ccc(=S)n2C)c1	1798	5.2	16.5	2121*	12.8	2278
Cc1ccc(NC(=S)NCc2ccc3c(c2)OCO3)cc1C	1647	-0.4	-5.8	1566	-1.0	1815
CS(=O)(=O)ON=C1CCN(S(=O)(=O)c2ccccc2)CC1	1578	-2.3	7.6	1612	7.1	1869
COc1ccc(S(=O)(=O)NCC(=O)N(CC(=O)NCC2CCCO2)c2c(C)cccc2C)cc1 (stereo not drawn)	1566	-3.8	2.9	·	9.4	·
O=C(NCc1n[nH]c(=S)n1-c1ccc(Br)cc1)c1ccc(S(=O)(=O)N2CCOCC2)cc1	1713	3.7	22.3*	1445	5.4	1728
CCn1c(=O)cc(OCC(=O)N2CCCCCC2)c2ccccc21	1453	1.4	4.2	·	5.0	·
Cc1ccc(OCC(=O)NC(=S)Nc2ccc3c4c(cccc24)CC3)cc1	1680	-0.7	-3.8	1684	0.3	2107
CN(Cc1cn[nH]c1-c1cc2ccccc2o1)CC1CCOCC1	1562	3.1	-0.5	1709	-12.4	1774
Cc1ccc(/C=C/C(=O)OCC(=O)NC(C)C)o1	1514	-1.0	-1.7	1331	1.2	1748
O=C(Nc1ccc2c(c1)OCCO2)c1cc2sccc2n1Cc1ccc(F)cc1	1828	12.4	14.5	·	7.4	·
CCOC(=O)C1(CCCc2ccccc2)CCN(C2CCN(C(C)=O)CC2)CC1	1679	-4.0	0.8	1641	2.3	1656
Cc1[nH]c2ccccc2c1/C=C(\C#N)C(=O)NCc1ccccc1	1429	1.5	-1.0	1618	5.3	1808
CCN(CC)C(=O)c1cn(CCC#N)nc1-c1ccc2c(c1)OCCO2	1582	2.9	4.8	1364	12.1	2134
CCC1CCCCN1C(=O)CSc1nnc(-c2ccc(OC)cc2)o1 (stereo not drawn)	1364	15.4	5.2	·	-1.9	·
CCOc1cc(CNc2ccc(N3CCCC3)cc2)cc(Cl)c1OC	2050*	5.5	16.2	1773	10.7	2142
COc1ccc(OC)c(-c2csc(NC(=O)c3ccc4c(c3)OCO4)n2)c1	1482	1.2	9.9	2559*	1.5	1916
